We go through 40 molecules from PubChem BioAssay (Tox21).

Calls of active or inactive are those of the source. The call rests on the fitted dose curve; in most records, active means well fitted inhibition curve with a large enough effect in the repeat runs (not every such curve was filed as active); inconclusive means weak or mixed curves; inactive means flat fitted curve, though single readings scatter.
On the % scale 0 is the no-effect control and ±100 the full control effect.

Chain of Thyrotropin-releasing hormone receptor (Homo sapiens) (P34981 whole entry, looked up): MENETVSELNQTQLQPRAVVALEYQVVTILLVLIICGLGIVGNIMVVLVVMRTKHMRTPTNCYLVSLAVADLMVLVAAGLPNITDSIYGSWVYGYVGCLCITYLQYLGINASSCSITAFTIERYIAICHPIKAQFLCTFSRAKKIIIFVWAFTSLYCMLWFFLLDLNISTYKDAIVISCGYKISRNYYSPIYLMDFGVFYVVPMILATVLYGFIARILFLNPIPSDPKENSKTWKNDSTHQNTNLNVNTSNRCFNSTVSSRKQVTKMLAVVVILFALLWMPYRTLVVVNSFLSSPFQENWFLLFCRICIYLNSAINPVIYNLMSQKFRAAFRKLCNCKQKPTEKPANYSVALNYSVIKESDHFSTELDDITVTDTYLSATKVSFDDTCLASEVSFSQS

The assay addresses Thyrotropin-releasing hormone receptor (Homo sapiens) (UniProt P34981). Briefly: qHTS assay to identify small molecule antagonists of the thyrotropin-releasing hormone receptor (TRHR) signaling pathway (AID 1346877). The note with it: TRHR-HEK293, TRH-induced calcium fluorescence, antagonist mode; series mostly up to 51.3 µM; activity, negative = inhibition: at the top concentration. An excerpt: National Center for Advancing Translational Sciences [NCATS]
NIH Chemical Genomics Center [NCGC]
U.S. Environmental Protection Agency [EPA]
National Institutes of Environmental Health Sciences [NIEHS]
National Toxicology Program [NTP]
U.S. Food and Drug Administration [FDA]
Thyrotropin-releasing hormone (TRH) receptor (TRHR) is a G-protein-coupled receptor which binds the tripeptide thyrotropin releasing hormone. TRHR is found in the brain and, when bound by TRH, acts (through phospholipase C) to increase intracellular inositol trisphosphate. It plays a crucial role in the anterior pituitary where it controls the synthesis and secretion of thyroid stimulating hormone and prolactin. The TRHR-Hek293 assay is a cell-based assay, and it has the potential to screen G protein-coupled receptors. A compound/drug can either activate (agonist) or suppress (antagonist) GPCRs that can be monitored by levels of intracellular calcium. In this assay, the Tox21 10K compound library was screened to identify potential TRHR antagonists.
Tox21 Assay Protocol Summary:
The TRHR-Hek293 cells were dispensed at 1500cells/4uL/well in 1536-well black-clear bottom plates using a Multidrop dispenser. After the assay plates were incubated at a 37 C/5% CO2 incubator for 18 hours, 4 uL of Dye-Loading Solution was added to each well. The plates were incubated at 37 C for 2 hours. For agonist mode, 23 nL of compounds dissolved in DMSO, positive controls or DMSO only was transferred to the assay plate by a pin tool. The fluorescence intensity in the plates was measured using FDSS 7000EX kinetic plate reader for 3 min at 1 sec intervals. For antagonist mode, 23 nL of compounds dissolved in DMSO, positive controls or DMSO only was transferred to the assay plate by a pin tool. After 5 min incubation at room temperature, 1 uL of TRH was added on the top of the cell/compound mixtures to achieve a final agonist concentration of 1 nM. The fluorescence intensity in the plates was measured using FDSS 7000EX kinetic plate reader for 3 min at 1 sec intervals. Each test compound was measured at 15 concentrations and in triplicates.
Background: qHTS replaces the single test concentration by a dilution series.
Regarding `Nc1ccc(S(=O)(=O)O)cc1`, the “activity, negative = inhibition” value was 0.602% (inactive).
For `Nc1c(I)cc(I)c(C(=O)N(CCC(=O)O)c2ccccc2)c1I` the value was 0.366% [at 23.6 µM] (inactive); for `CCC(Cc1ccccc1)(C(=O)c1ccc(N2CCOCC2)cc1)N(C)C` (stereo not given), -3.21% (inactive).
For `CC(C)=CC=O` the value was -1.39% (inactive).
`N#C/C(=C1/SC[C@@H](c2ccc(Cl)cc2Cl)S1)n1ccnc1`: the “activity, negative = inhibition” value was -11.8% [at 23.6 µM] (inactive).
For `CCc1c2c(nc3ccc(OC(=O)N4CCC(N5CCCCC5)CC4)cc13)-c1cc3c(c(=O)n1C2)COC(=O)[C@]3(O)CC` the value was 0.0114% [at 23.6 µM] (inactive); for `Cc1occc1C(=O)Nc1ccc(C(=O)N2CCC(F)(F)/C(=C\C(=O)N3CCC(N4CCCCC4)CC3)c3ccccc32)cc1`, 0.129% [at 23.6 µM] (inactive); for `CC(COc1ccc(C(C)(C)C)cc1)OS(=O)OCCCl` (stereo not given), 0.604% (inactive).
As to `O=C(O)c1ccc(CO)o1`, the “activity, negative = inhibition” value was 0.519% (inactive).
For the molecule `O=C(CCCN1CCN(c2ccc(F)cc2)CC1)NC1c2ccccc2CSc2ccccc21` (stereo not given), the “activity, negative = inhibition” value is 0.182% [at 23.6 µM] (inactive).
Turning to `CCC(C)=O`, the “activity, negative = inhibition” value is 2.4% (inactive).
For `CO[Si](C)(OC)OC` the value was -1.82% (inactive).
For the molecule `CCCCCCOC(=O)C(C)C`, the “activity, negative = inhibition” value is 2.88% (inactive).
For `C=CCNc1nc(NCC=C)nc(N2CCN(C(c3ccc(F)cc3)c3ccc(F)cc3)CC2)n1` the value was -0.0139% [at 23.6 µM] (inactive); for `CCN(Cc1cccc(S(=O)(=O)O)c1)c1ccc(C(=C2C=CC(=[N+](CC)Cc3cccc(S(=O)(=O)[O-])c3)C=C2)c2ccccc2)cc1`, -2.15% [at 23.6 µM] (inactive); for `O=c1[nH]c2ccc(S(=O)CCN3CCC(Cc4ccc(F)cc4)CC3)cc2o1` (stereo not given), -6.63% (inactive).
For `CN(C)C(=O)Nc1ccc(Oc2ccc(Cl)cc2)cc1` the value was -2.37% (inactive); for `CC1(C)C(=O)N(Br)C(=O)N1Cl`, -1.31% (inactive).
With `CCN(CC)CCNC(=O)c1ccc(NC(C)=O)cc1` the figure was 8.78% [at 23.6 µM] (inactive); with `CCOC(=O)[C@@H](C)Oc1ccc(Oc2nc3ccc(Cl)cc3o2)cc1`, -0.422% (inactive); with `CCC(=O)Oc1ccc(/C(CC)=C(\CC)c2ccc(OC(=O)CC)cc2)cc1`, -4.03% (inactive).
Take `CCCOC(=O)c1ccc(C(=O)OCCC)nc1`: the “activity, negative = inhibition” value is 2.45% (inactive).
For `CCCCN(CCCC)CCCOC(=O)c1ccc(N)cc1` the value was -4.21% [at 23.6 µM] (inactive); for `CO[C@H]1O[C@H](CO)[C@@H](O)[C@H](O)[C@H]1O`, -4.24% (inactive); for `CC(N)CN` (stereo not given), 1.12% (inactive).
With `O=C(OCCOCCO)c1ccccc1Nc1cccc(C(F)(F)F)c1` the figure was -13.9% [at 23.6 µM] (inactive); with `O=C(N/N=C/c1ccc([N+](=O)[O-])o1)c1ccc(O)cc1`, -5.61% [at 23.6 µM] (inactive); with `CC[C@@H]([C@H](C)O)n1ncn(-c2ccc(N3CCN(c4ccc(OC[C@@H]5CO[C@@](Cn6cncn6)(c6ccc(F)cc6F)C5)cc4)CC3)cc2)c1=O`, -4.56% [at 23.6 µM] (inactive).
For `Fc1c(F)c(F)c(Br)c(F)c1F` the value was 2.13% (inactive); for `COC(OC)(C(=O)c1ccccc1)c1ccccc1`, 4.05% (inactive).
`COc1ccccc1N=Nc1c(S(=O)(=O)O)cc2cc(S(=O)(=O)O)cc(NC(C)=O)c2c1O`: the “activity, negative = inhibition” value was 3.73% (inactive).
For `Cc1cc(O)c2c(O)c3c(O)cccc3cc2c1` the value was 2.41% [at 23.6 µM] (inactive); for `CNC(=O)N(c1ccccc1)c1ccccc1`, -0.189% (inactive); for `CCOC(=O)CC(=O)C(=O)OCC`, 0.844% (inactive).
For `CCC(C(=O)OCCN(CC)CC)c1ccccc1` (stereo not given) the value was 0.628% [at 23.6 µM] (inactive); for `O=C(O)Cc1ccc(-c2ccccc2)cc1`, -0.468% [at 23.6 µM] (inactive).
Regarding `CCCCC/C(=C\c1ccccc1)CO`, the “activity, negative = inhibition” value was -13.2% (inactive).
`O=C(C(=O)c1ccccc1)c1ccccc1`: the “activity, negative = inhibition” value is -3.11% (inactive).
For `CN1CCN(CCCN2c3ccccc3Sc3ccc(S(=O)(=O)N(C)C)cc32)CC1` the value was -3.86% [at 23.6 µM] (inactive).
For `Nc1ccc(C(=O)OCCCOC(=O)c2ccc(N)cc2)cc1` the value was -7.07% (inactive).
